24 molecules from PubChem BioAssay (NCATS) can be followed below.

Structures are written as SMILES. Active and inactive are the calls of the source. How the calls were made is not given here.
Potency means the concentration at half of the fitted maximal effect.

The subject of the assay is HIV-1 nucleocapsid protein NCp7 (binding to TG oligonucleotide). Nature of the assay: HIV Nucleocapsid (AID 346).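 Further: potency is for inhibitors that block NC binding and lower polarization.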 To be noted: HIV-1 NC / fluorescein-TGTGTGTG probe, fluorescence polarization. Summed up:
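Fluorescence polarization binding of 100 nM HIV-1 NC to 10 nM fluorescein-labelled TG4xF oligonucleotide. Buffer was Hepes pH 7.5 with 250mM NaCl, 1uM ZnCl2, TCEP and 2-mercaptoethanol. Compounds were incubated 1 hr at room temperature before the read.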
As for `COCCNc1ccnc(-c2c(C)noc2C)n1`, the Potency was > 20 µM (inactive). The value for `COc1ccc(CNc2nc(-c3ccccc3OC)nc3ccccc23)c(OC)c1` was > 20 µM (inactive); that for `O=C(c1ccncc1)N1CCC2(CCCN(c3ccc(-c4ccccc4)cc3)C2)CC1` was > 20 µM (inactive); that for `COc1ccc(-c2nc3cnc(Oc4cccc(Cl)c4)nc3n(C3CC3)c2=O)cc1` was > 20 µM (inactive).

As for `O=c1c(-c2cc(F)cc(F)c2)nc2cnc(N3CCOCC3)nc2n1Cc1cccs1`, the Potency is > 20 µM (inactive).

Regarding `O=C(c1cccc(F)c1)N1CCC2(CC1)CN(c1ccncc1)C2`, the Potency was > 20 µM (inactive). Regarding `COC(=O)N1CCC2(CCCN(c3cccc(-c4ccccc4)c3)C2)CC1`, the Potency is > 20 µM (inactive).

In the case of `COCC(=O)N1CCC2(CCCN(C(c3ccccc3)c3ccccc3)C2)CC1`, the Potency was > 20 µM (inactive). The value for `O=C(Nc1cccc(F)c1)N1CCC2(CC1)CCN(C(=O)c1cccc(F)c1)CC2` was > 20 µM (inactive). Consider `O=c1c(-c2cc(F)cc(F)c2)nc2cncnc2n1C1CC1`, for which the Potency is > 20 µM (inactive). The value for `CN(C)c1ncc2nc(-c3cccs3)c(=O)n(-c3ccccc3)c2n1` was > 4 µM (inactive); that for `O=C(c1cccc(F)c1)N1CCC2(CCCN(c3ncccn3)C2)CC1` was > 20 µM (inactive); that for `COc1cccc(-c2nccc(NCc3cccs3)n2)c1` was > 20 µM (inactive).

Regarding `Cc1noc(C)c1C(=O)N1CCC2(CCN(Cc3ccccc3)CC2)CC1`, the Potency was > 20 µM (inactive). The value for `Cc1cccc(CNc2ncnc3ccc(-c4cccc(C#N)c4)cc23)c1` was > 20 µM (inactive); that for `CC(=O)NCCNc1ncncc1-c1ccccc1C(F)(F)F` was > 20 µM (inactive); that for `c1cncc(-c2nc(N3CCNCC3)c3ccccc3n2)c1` was > 20 µM (inactive). With `COc1ccccc1CN1CCCC2(CCN(S(=O)(=O)c3ccccc3)CC2)C1`, the Potency was > 20 µM (inactive). The value for `COc1ccc(CNc2cc(-c3ccccc3CN(C)C)ncn2)c(OC)c1` was > 20 µM (inactive). The value for `Cc1nc2cnc(Oc3cccc(Cl)c3)nc2n(C[C@H]2CCCO2)c1=O` was > 20 µM (inactive).

Turning to `COc1ccc(Oc2ncc3nc(-c4ccccc4)c(=O)n(Cc4cccs4)c3n2)cc1`, the Potency is > 20 µM (inactive). As for `O=C(c1ccco1)N1CCC[C@@]2(CCN(c3ccccn3)C2)C1`, the Potency is > 20 µM (inactive). The value for `CN1CCN(c2ncc3nc(-c4cccs4)c(=O)n(CCc4ccccc4)c3n2)CC1` was > 20 µM (inactive). Regarding `CN(C)c1ccc(-c2cncnc2-n2ccnc2)cc1`, the Potency was > 20 µM (inactive).
